For this assay, the target named is Luciferin 4-monooxygenase (Photuris pensylvanica) (UniProt Q27757). Nature of the assay: Secondary Assay for Luciferase (Kinase-Glo TM) Inhibition Counterscreen. The protocol:
NIH Chemical Genomics Center [NCGC] Malcolm Walkinshaw, Hugh Morgan, Linda Gilmore University of Edinburgh, UK MLPCN Grant: 1 R03 MH085697-01 NCGC Assay Overview: Luciferase (Kinase-Glo, Promega Corporation) was assayed for its ability to generate light using ATP and luciferin as substrates. The ATP concentration in the assay (10 uM) was within the linear range of enzyme activity for the assay conditions used. This assay was used as an counter screen for human pyruvate kinase M2 isoform.
NCGC Assay Protocol Summary: Four uL of substrate mix (final concentration, 50 mM imidazole pH 7.2, 50 mM KCl, 7 mM MgCl2, 10 uM ATP, 0.01% Tween 20, 0.05% BSA) was dispensed into white 1536 well plates. Twenty-three nL of compound was delivered by a pin tool and 2 uL of luciferase detection mix (Kinase-Glo, Promega)) was added. Following 8-minute incubation at ambient temperature, luminescence was measured by a ViewLux (Perkin Elmer) at 5 seconds exposure/plate. Data were normalized to the controls for basal activity (DMSO only) and 100% inhibition (40 uM SIB 1757) and curve fitting was performed using Hill equation.
(In general: Kinase-Glo reads ATP consumption through a luciferase reaction.)

Results filed as inconclusive are left out. Entries that show only a call come without a potency. Active and inactive are the calls of the source. Calls come from the whole dose curve; as a rule, active = well fitted inhibition curve with a large enough effect; inconclusive = small, poorly fitted or top-dose-only effect; inactive = flat fitted curve, though single readings scatter.
Potency is the fitted concentration of half-maximal effect.

`Cc1ccc(C(=O)n2c(N)nc3ccccc32)cc1`: the Potency was 11.6 µM (active).

With `C[C@]12CC[C@@H]3c4ccc(O)c(O)c4CC[C@H]3[C@@H]1CC[C@@H]2O`, the Potency result was “inactive”.

Source of the values: PubChem BioAssay AID2530 (National Center for Advancing Translational Sciences (NCATS), 2010).
